Compounds with a hit are over-represented: about 13% of the library has one in this group of screens.
Shiga toxin inh = blocks Shiga toxin action in Vero cells. Vero cells, Shiga toxin protein synthesis inhibition reporter. inhibition, % at 38.7 µM. 290,000 tested, 9.2% active; in the data active = inhibition mostly above about 28%, no sharp cut-off; inactive = mostly below about 43%; also: 0% is about no effect
FMDV inh = foot and mouth disease virus antiviral activity | 410,000 tested, 1.2% active | FMDV antiviral cell-based qHTS | Potency, µM (highest dose often 57.9 µM), for inactives: at the highest dose activity change, negative = inhibition, actives largely listed as inhibitors; calls by dose curve; tested in HEK293T cells; also: read-out not given here; potency is read from the fitted curve at half-maximal effect; % is scaled to controls: 0 for no effect and ±100 for the full control effect; nearly all actives have a fitted effect of over 45% in size
Marburg entry inh = Marburg virus entry inhibition; Potency, µM (highest dose often 37.8 µM), for inactives: at the top dose activity change, negative = inhibition, usual class: inhibitors; Marburg virus pseudotyped entry inhibition, cell reporter; AID 540276; 300,000 tested, 1.8% active; calls by dose curve; tested in HEK293 cells; also: potency is read from the fitted curve at half-maximal effect; % is scaled to controls: 0 for no effect and ±100 for the full control effect
Cycloheximide cs = affects cycloheximide protein synthesis inhibition readout, counter-screen; cell reporter, cycloheximide protein synthesis inhibition counterscreen; max response, %; 300,000 tested, 12% active; AID 2314; in the data active = max response mostly above about 13%, no sharp cut-off; inactive = mostly below about 14%; also: read at 38.3 µM for the half of the compounds with a filed dose; 0% is about no effect
LASV entry inh = blocks Lassa virus binding to or entry into cells | Lassa virus pseudotype entry inhibition, cell reporter | 300,000 tested, 1.2% active | AID 540256 | Potency, µM (series often up to 37.9 µM), without a hit: at the highest dose activity change, negative = inhibition, most hits filed as inhibitors; calls by dose curve; tested in HEK293 cells; also: potency is read from the fitted curve at half-maximal effect; % is scaled to controls: 0 for no effect and ±100 for the full control effect; nearly all actives have a fitted effect of over 50% in size
HCV inhibitor = inhibitors of hepatitis C virus infection; AID 651820; Huh7.5.1 HCVcc-Cre infection, luciferase reporter, 44 h; Potency, µM (highest dose often 41.8 µM), inactives show at the highest dose activity change, negative = inhibition, usual class: inhibitors; 340,000 tested, 3.4% active; active = well fitted inhibition curve with a large enough effect; inconclusive = small, poorly fitted or top-dose-only effect, or another doubt; inactive = no such curve, though single readings can be large or run the other way; also: potency is read from the fitted curve at half-maximal effect; % is scaled to controls: 0 for no effect and ±100 for the full control effect
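Reporter virus HCVcc-Cre (~0.5 moi) infects cells exposed to compound; seeding density 1,000 cells/well with 4 h settling beforehand. Luminescence, 15 sec read, taken 44 h post-infection following a 15 min RT substrate incubation.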
Numbers without * were called inactive; ? = inconclusive; / = no result shown; [ ] = another dose, or the depositor's remark.

SMILES | Shiga toxin inh | FMDV inh | Marburg entry inh | Cycloheximide cs | LASV entry inh | HCV inhibitor
COCCn1c(SCC(=O)c2[nH]c(C)c(C(C)=O)c2C)nc2ccccc21 | -4.3 | / | -26.0% | 0.5 | -15.5% | ?
O=S(=O)(NC1=NCCC1)c1cccc(NC(=S)Nc2ccc(OC(F)F)cc2)c1 | / | 27.3% | 2.0% | / | -16.8% | 6.2%
Cc1cccc(C(=O)NC2CC3CCC(C2)N3C)c1 (stereo not drawn) | / | -8.7% | 21.3% | / | 4.4% | ?
CCOC(=O)c1[nH]c(C)c(C(=O)Nc2ccc(C)cc2C)c1C | -5.3 | -10.9% | / | -2.4 | / | ?
CCCOc1ccccc1NC(=O)/C=C/C(N)=O | -2.8 | ? | -22.0% | 12.6* | 3.8% | ?
COc1cc2c(cc1OC)[C@@H](NC(=O)c1ccc(C(F)(F)F)cc1)[C@H](OCc1ccccc1)C2 | / | -23.4% | / | / | / | 10.6%
Cc1ccc(NC(=O)N2CCCc3ccccc32)cc1 | 86.1* | 43.4% | -7.7%[46.1 µM] | 30.7* | 29.5% | -9.3%
O=C(Nc1ccc(N2CCOCC2)c(Cl)c1)c1cccnc1 | 52.7* | 36.9% | ? | 26.2* | ? | ?
COc1cc2c(cc1NC(=O)c1ccco1)CCCC2 | 57.3* | / | 0.2% | 51.5* | ? | ?
CCOC(=O)Cn1c(=O)n(-c2ccccc2OC)c2nc(-c3ccccc3F)nc(C(N)=O)c21 | / | -10.1% | / | / | -21.4%[46.1 µM] | /
NS(=O)(=O)c1ccc(NC(=S)NCCc2ccccc2)cc1 | 10.3 | 21.5% | 3.9% | 2.8 | -5.1% | 23.7%
CCC(=O)c1ccc(OCc2ccc(C#N)cc2)cc1 | 77.4 | 29.9% | -5.4%[46.1 µM] | 28.4* | 9.1% | 11.3%
COc1ccc(/C=C2\C(=N)N3N=C(CC(=O)N4CCCCC4)SC3=NC2=O)cc1 | 4.8 | 12.9% | 5.6%[46.1 µM] | -4.2 | -0.2%[46.1 µM] | 3.4%
COc1ccc(S(=O)(=O)N(C)C)cc1NCC(=O)Nc1cccc2ccccc12 | / | -5.4% | -13.1%[46.1 µM] | / | 5.2% | 0.3%
Cc1cccc(C(=O)OCC(=O)Nc2nccs2)c1 | 36.2 | 36.9% | 7.8% | 19.3* | 1.1% | 13.2%
Clc1ccc(OCc2nc3ccccc3[nH]2)cc1 | 55.6* | 6.4% | ? | 32.0* | ? | 11.2µM*
Cc1ccc(NC(=O)/C(C#N)=C/c2ccsc2)c(C)c1 | 101.8* | 34.6% | 10.1% | 43.4* | ? | 13.4%
CN(CC(=O)Nc1ccc(Cl)c(Cl)c1)C(=O)CNC(=O)C1CCCCC1 | / | -17.7% | / | / | / | 5.8%
Cc1cc(C(=O)COC(=O)c2ccc[nH]c2=O)c(C)n1C1CC1 | 58.4* | 29.2% | -17.4% | 26.9* | 1.6% | -15.3%
CCc1nc2ccccc2[nH]1 | -4.7 | / | 20.5% | -2.4 | 2.8% | 22.8%
COc1ccc2nc(SCC(=O)N3CCCCCC3)c(C#N)cc2c1 | 86.9* | 17.4% | 17.2% | 14.6* | -2.7% | 6.31µM*
O=C(COC(=O)CC1CCCC1)Nc1cc2c(cc1Cl)C(=O)c1ccccc1C2=O | 40.9 | 35.1% | ? | 31.6* | -23.0% | ?
CCOc1ccc(-c2nnc(SCc3nc4ccccc4[nH]3)n2N)cc1 | 82.0 | 23.2% | 11.6% | 42.2* | -11.4% | 1.6%
O=C(Nc1ccc(Cl)c(S(=O)(=O)N2CCOCC2)c1)c1ccc2c(c1)OCO2 | / | 31.6µM* | 10µM* | / | ? | 10µM*
CCCC(=O)Nc1ccc(-c2nc3ncccc3o2)cc1 | 175.0 | 52.7% | / | 19.9* | / | 11.1%
SMILES | Shiga toxin inh | FMDV inh | Marburg entry inh | Cycloheximide cs | LASV entry inh | HCV inhibitor
C=CCNC(=O)c1ccc(CN(c2ccc(OCC)cc2)S(=O)(=O)c2ccc(C)cc2)cc1 | 2.1 | -2.2% | / | -2.8 | / | 11.2µM*
Cc1sc2nc(CSc3nc4ccccc4s3)[nH]c(=O)c2c1C | 79.6 | / | / | 21.2* | / | /
COc1ccc(C(=S)Nc2ccc(C)cc2)cc1 | 79.2* | 39.3% | ? | 51.3* | 1.1% | 19.2%
Cc1csc(NC(=O)C2CC(=O)N(c3ccc4c(c3)OCCO4)C2)n1 (stereo not drawn) | / | 4.0% | / | / | / | -13.4%
COc1ccc(OC)c(NC(=O)c2ccc(-c3csc(C)n3)cc2)c1 | / | 31.8% | 0.2% | 16.2* | -10.2% | ?
CCOC(=O)c1cccc(S(=O)(=O)N(CCO)Cc2cc3cc(OC)c(OC)cc3[nH]c2=O)c1 | -8.3 | -15.9% | -3.3% | -3.1 | -29.3%[14.3 µM] | /
N#Cc1ccc(OCC(=O)N(C2CCCCC2)C2CCS(=O)(=O)C2)cc1 (stereo not drawn) | / | -8.1% | / | / | / | 0.2%
COc1ccccc1NC(=O)C1=C(C)NC(=O)NC1c1ccc(C)cc1 (stereo not drawn) | -8.8 | -18.2% | / | -1.7 | / | -8.3%
O=C(COc1ccc2ccccc2c1Br)Nc1ccncc1 | 74.2* | -19.3% | ? | 27.8* | ? | ?
NC(=O)CSc1nc2cccnc2n1-c1ccc(F)cc1 | -5.3 | -23.1% | 4.6% | -3.4 | 8.3% | 24.2%
COc1cc(/C=C/c2ccc3cccc(O)c3n2)cc(OC)c1OC | 62.6* | 1.1% | ? | 33.3* | ? | ?
COc1cc(OC)cc(-c2nc3ccccc3c(=O)n2OC(=O)c2ccc(C)c(C)c2)c1 | 17.7 | ? | 11.2µM* | 9.4 | ? | -4.3%
Cc1onc(-c2ccccc2)c1C(=O)OCC(=O)Nc1ccc(Cl)cc1 | / | 0.0% | / | / | / | 10µM*
CCOc1ccc(N(CC(=O)NCc2ccccc2)S(C)(=O)=O)cc1 | 68.1* | 36.3% | 25.8% | 26.3* | -3.7% | 4.7%
COc1ccc(Nc2oc(/C=C/c3cccc(OC)c3)nc2C#N)cc1 | / | 20.6% | ? | / | ? | /
NC(=S)Nc1cccc(Cl)c1 | 1.0 | 12.5% | 6.0%[46.1 µM] | 7.5 | ? | 7.1%
Cc1nc(-c2ccc(Cl)cc2)sc1C1(C)CC(c2cccc([N+](=O)[O-])c2)=NO1 (stereo not drawn) | 16.7 | 15.0% | / | 18.2* | / | 10.9%
COc1ccccc1OCCCn1cc(C=O)c2ccccc21 | 16.1 | -30.3% | ? | 5.3 | ? | 2.0%
CCN1CCN(C(=O)COCc2cc(-c3ccc4c(c3)OCO4)on2)CC1 | 27.2 | 11.1% | -0.9%[46.1 µM] | 21.9* | ? | 3.2%
CCCc1cc(=O)oc2c3c(cc(OCC(=O)NCCN4CCOCC4)c12)OC(C)(C)CC3 | -5.8 | 0.7% | / | -2.7 | / | ?
CC1=C/C(=N\OC(=O)/C=C/c2ccccc2)C(C)=CC1=O | -7.4 | 1.8% | 12.4% | -3.7 | 26.2% | 13.7%
COc1ccc(OCC(NS(=O)(=O)c2ccc(-n3cnnn3)cc2)C(C)C)cc1 (stereo not drawn) | -7.7 | -18.0% | / | 11.5 | / | 39.8µM*
Cc1nc2nc(SCc3ccccc3)nn2c(C)c1C | / | 43.5% | / | / | / | -1.7%
N#Cc1cn(CCCOc2ccccc2)c2ccccc12 | 25.4 | -4.0% | -0.7% | 16.6* | 13.8% | ?
Cc1ccc(C)c(NS(=O)(=O)c2cc(C(=O)N3CCCC3)ccc2Cl)c1 | -29.8 | 22.2% | ? | -3.0 | -9.1% | -13.7%
Cc1nc(N2CCN(C)CC2)c2cc(-c3ccccc3)sc2n1 | 34.9 | 4.1% | 17.0%[46.1 µM] | 16.5 | 3.5%[46.1 µM] | -3.1%
O=[N+]([O-])c1cccc(/C=C/c2nc3ccc([N+](=O)[O-])cc3[nH]2)c1 | 40.6 | 0.0% | 7.4%[46.1 µM] | 18.7* | ? | ?
CCN(CC(=O)Nc1c(F)cccc1F)C(=O)CCCc1cccs1 | / | -8.5% | / | / | / | 3.4%

Screening data: PubChem BioAssay, National Center for Advancing Translational Sciences (NCATS)
